Screens deposited in PubChem by National Center for Advancing Translational Sciences (NCATS).
G9a inh: inhibitors of human histone lysine methyltransferase G9a | Q96KQ7 | Potency, µM (series often up to 102 µM), usual class: inhibitors | actives 8.8% (n = 350,000) | G9a H3K9 monomethylation, AlphaScreen, 2 h; further: nearly all actives have a fitted effect of over 75% in size
Target sequence (Q96KQ7 913-1193 limits assumed): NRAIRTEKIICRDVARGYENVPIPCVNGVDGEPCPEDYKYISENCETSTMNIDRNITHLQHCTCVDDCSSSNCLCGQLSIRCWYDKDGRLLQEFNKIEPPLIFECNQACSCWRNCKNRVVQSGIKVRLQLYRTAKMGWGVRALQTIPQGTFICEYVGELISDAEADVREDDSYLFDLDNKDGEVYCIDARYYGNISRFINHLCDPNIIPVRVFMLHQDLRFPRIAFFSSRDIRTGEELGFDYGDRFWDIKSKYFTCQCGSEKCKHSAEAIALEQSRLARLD
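Enzyme 20 nM + cpd, 15 min RT; add b-H3K9 pep 500 nM / SAM 20 uM; 2 h RT; anti-H3K9me1 Ab 0.5 ug/mL + SA donor / anti-rabbit acceptor beads 20 ug/mL each, 10 min; AlphaScreen read.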
JMJD2A Tudor: blocks the human JMJD2A Tudor domain; AlphaScreen JMJD2A-Tudor / H3K4me3 peptide binding; Potency, µM (top dose mostly 114 µM), actives largely listed as inhibitors; actives 4.4% (n = 390,000); O75164; further: nearly all actives have a fitted effect of over 50% in size
HP1b chromo inh: blocks HP1-beta chromodomain binding to methylated histone tails; P83916; AID 540317; Potency, µM (highest dose often 114 µM), usual class: inhibitors; AlphaScreen HP1-beta / biotin-H3K9me3 peptide binding; actives 0.56% (n = 390,000); further: nearly all actives have a fitted effect of over 70% in size
Target sequence (P83916 whole entry, looked up): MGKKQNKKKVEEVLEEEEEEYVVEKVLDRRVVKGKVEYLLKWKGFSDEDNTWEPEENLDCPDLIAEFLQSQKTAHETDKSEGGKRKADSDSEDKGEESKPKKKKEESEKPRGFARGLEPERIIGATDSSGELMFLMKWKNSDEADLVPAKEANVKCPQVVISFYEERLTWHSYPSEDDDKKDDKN
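AlphaScreen: HP1-beta (50 nM) preformed 30 min with biotin-H3(1-18)K9me3 peptide (50 nM) in PBS pH 7.4, 0.01% Tween-20. Compound added for 30 min at RT, then streptavidin donor/nickel chelate acceptor beads (10 ug/mL) for 30 min.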
GLS inhibitor: inhibitors of human glutaminase (GLS); Potency, µM (titrated, usually from 45.5 µM), actives largely listed as inhibitors; O94925; GLS enzymatic activity, qHTS titration; actives 0.21% (n = 410,000); AID 624170
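hKGA in 45 mM KH2PO4 (pH 8.2), 0.02% Tween-20 with compound, then 1mM L-Glutamine (stock as added) plus glutamate oxidase/HRP/Amplex red coupling mix. Fluorescence read initially and after 30 min at RT; signal change reflects glutamate formation.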
BAZ2B inh: inhibitors of human BAZ2B bromodomain; Q9UIF8; AlphaScreen BAZ2B-H3K14Ac peptide displacement; Potency, µM (series often up to 114 µM), usual class: inhibitors; actives 4.4% (n = 360,000); further: nearly all actives have a fitted effect of over 60% in size
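Protein-peptide AlphaScreen: BAZ2B 50 nM, b-H3K14Ac 50 nM, 1x PBS pH 7.4 + 0.01% Tween-20. Preincubation 30 min RT; cpd 30 min RT (top 110 uM); beads 20 min RT, light-protected.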
Numbers stand for hits; n = inactive; u = inconclusive; x = not tested or not shown; [ ] = remark or other dose. This is a sample that favours compounds with a hit; in the whole collection about 10% have one here. The call rests on the fitted dose curve; in most records, active means well fitted curve in the direction sought with a large enough effect; inconclusive means small, poorly fitted or top-dose-only effect, or another doubt; inactive means no such curve, though single readings can be large; an effect the other way counts as inactive or inconclusive.

SMILES	G9a inh	JMJD2A Tudor	HP1b chromo inh	GLS inhibitor	BAZ2B inh
COc1ccc(NCc2cc3ccccc3[nH]c2=O)cc1	50µM	u	n	n	u
Cc1ccc(C(=O)N2c3ccccc3Sc3ccccc32)cc1	x	x	x	n	x
Fc1ccc(/C=N/Nc2nn[nH]n2)cc1	n	n	n	n	u
COc1ccc(N2C(=S)N(C(=O)c3ccccc3)C(=Nc3ccccc3)C2=Nc2ccccc2)cc1	x	u	n	n	x
Cc1cccc(Nc2c(-c3ccsc3)nc3nc(C)cc(C)n23)c1	n	n	n	n	n
CCCCOC(=O)Nc1ccc(C(C)C)cc1	n	n	n	n	n
Cc1cc(C)n2nc(C(=O)NNC(=O)c3ccccc3)nc2n1	14.1µM	u	n	n	u
COc1ccc(CN(C)CCCn2cnc3c(OC)ncnc32)cc1OC	x	x	x	n	x
Cc1nc2ccccc2n1CCc1nc2c3ccccc3nc(SCc3ccccc3F)n2n1	n	n	n	n	n
COC(=O)c1ccccc1-c1ccc(C(c2c(C)[nH][nH]c2=O)c2c(C)[nH][nH]c2=O)o1	n	n	n	n	n
O=C1OCc2cccc([N+](=O)[O-])c21	n	n	n	n	n
CCN(CC)S(=O)(=O)c1ccc2c(c1)nc(SC(C)C(=O)NCC1CCCO1)n2CC (stereo unspecified)	79µM	n	n	n	n
CC(C)=NOc1nc(N(C)C)nc(N2CCOCC2)n1	n	56.2µM	n	n	n
Cc1ncc(CO)c2c1Oc1nc(-c3ccccc3)nc(SCC(=O)Nc3cccc(O)c3)c1C2	n	n	n	n	n
Cc1cccc(NC(=O)CN2C(=O)N/C(=C\c3cccn3-c3cccc(C(=O)O)c3)C2=O)c1	35µM	n	n	n	56µM
CCn1c(C)c(CS(=O)(=O)c2ccccc2)[nH]c1=O	1µM	22µM	10µM	n	n
CCCC(=O)N(Cc1cc(=O)[nH]c2ccccc12)c1ccc(C)cc1C	u	n	n	n	n
COCC(=O)Nc1c(I)c(C(=O)NC[C@@H](O)CO)c(I)c(C(=O)N(C)C[C@@H](O)CO)c1I	n[21.5 µM]	x	x	n	x
O=C(Cc1ccccc1Cl)Nc1ccc(S(=O)(=O)Nc2nccs2)cc1	n	n	n	n	n
CN(C)c1ccc2c(c1)Sc1cc(N(C)C)ccc1N2C(=O)c1ccccc1	10µM	14.1µM	12.6µM	n	8.91µM
CN1CCN(CC(=O)Nc2nc3ccccc3s2)CC1	35.5µM	28.2µM	u	n	70.8µM
CCCCn1c(N)c(N(Cc2ccccc2OC)C(=O)CN2C(=O)NC(C)(c3ccccc3)C2=O)c(=O)[nH]c1=O (stereo unspecified)	5.6µM	n	n	n	n
CC1(C(=O)NS(=O)(=O)c2ccccc2)CCN1C(=O)CC1CCCCC1 (stereo unspecified)	x	x	x	n	x
CCCSc1cc(NCCOC(C)=O)c([N+](=O)[O-])c2nonc12	n	n	n	n	n
Cc1ccc2nc(NC(=O)C3CCCN(S(=O)(=O)c4cccc5nsnc45)C3)sc2c1 (stereo unspecified)	35µM	u	n	n	n
SMILES	G9a inh	JMJD2A Tudor	HP1b chromo inh	GLS inhibitor	BAZ2B inh
CCC(=O)c1ccc(NC(C)=O)cc1O	n	n	n	n	n
N#CCc1c(C#N)c(N)nc(N2CCN(S(=O)(=O)c3ccccc3F)CC2)c1C#N	n	n	n	n	n
Cc1ccc(C)c(NC(=O)CN2C(=O)c3cccc4cccc2c34)c1	n	n	n	n	n
Cc1ccccc1-c1cc2nc(NCc3ccccc3F)n(C)c(=O)c2s1	x	x	x	n	x
O=C(Nc1nc2ccc(F)cc2s1)C1CCN(S(=O)(=O)c2cc([N+](=O)[O-])ccc2Cl)CC1	22µM	u	n	n	u
O=[N+]([O-])c1ccccc1-c1ccc(C(=S)N2CCCCC2)o1	20µM	45µM	50µM	n	25µM
CN(C(=S)NC1=CCS(=O)(=O)C1)C1CCCCC1	10µM	n	n	n	n
O=C(CN1C=NS(=O)(=O)c2ccc(C(F)(F)F)cc21)Nc1cccc(C(F)(F)F)c1	n	n	n	n	n
O=Nc1c(-c2c(O)[nH]c3ccccc23)[nH]c2ccccc12	8.9µM	x	x	x	x
CCCN(CCO)Cc1cccc(Cl)c1	u	3.55µM	u	n	u
